3T3 cytotox: NIH 3T3 cell cytotoxicity; Potency, µM (series often up to 96.7 µM), for the others: at the top dose activity change, negative = cytotoxicity, most hits filed as inhibitors; AID 1345082; 4.3% of 94,000 active; NIH 3T3 viability, CellTiter-Glo ATP luminescence, 48-72 h; note: nearly all actives have a fitted effect of over 55% in size
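Cytotoxicity was measured by CellTiter-Glo ATP luminescence after 48 or 72 h compound exposure at 37 °C. Mouse NIH 3T3 fibroblasts were seeded at 400 cells/well and dosed by 23 nL pin transfer.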
GPT2 inh: blocks human glutamate pyruvate transaminase 2; Recombinant GPT2, coupled pyruvate oxidase/HRP Amplex Red fluorescence; Potency, µM (highest dose often 57.7 µM), for the others: at the top dose activity change, negative = inhibition, usual class: inhibitors; 0.25% of 100,000 active; note: nearly all actives have a fitted effect of over 60% in size
Target sequence (Q8TD30 whole entry, looked up): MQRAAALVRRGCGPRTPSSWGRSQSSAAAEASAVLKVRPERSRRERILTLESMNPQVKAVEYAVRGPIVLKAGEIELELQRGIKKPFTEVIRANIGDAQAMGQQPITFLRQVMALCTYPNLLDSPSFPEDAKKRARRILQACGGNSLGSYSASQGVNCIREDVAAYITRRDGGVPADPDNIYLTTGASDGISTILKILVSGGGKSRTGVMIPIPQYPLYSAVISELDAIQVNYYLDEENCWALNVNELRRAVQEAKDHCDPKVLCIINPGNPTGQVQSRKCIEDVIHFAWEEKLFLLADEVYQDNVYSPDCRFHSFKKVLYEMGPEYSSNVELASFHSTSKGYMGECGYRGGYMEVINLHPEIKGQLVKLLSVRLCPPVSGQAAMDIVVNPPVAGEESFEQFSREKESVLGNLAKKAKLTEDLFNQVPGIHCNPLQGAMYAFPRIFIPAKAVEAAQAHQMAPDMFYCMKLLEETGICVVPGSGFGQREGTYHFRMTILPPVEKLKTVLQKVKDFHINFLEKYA
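Fluorescence of coupled pyruvate oxidase/HRP/Amplex Red system (50uM Amplex, 30 min, dark) reports pyruvate formed by GPT2. Enzyme reaction: 10ng/uL GPT2, 2mM L-alanine, 250uM a-KG, 30 min room temperature, pH 7.5; 50uM AOA control.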
NPR1 antag: antagonists of human natriuretic peptide receptor Npr1. 1.6% of 76,000 active. AID 1347048. P16066. Potency, µM (titrated, usually from 46.3 µM), inactives show top-dose activity change, negative = inhibition, hits mostly inhibitors. HEK293 hNpr1 GloSensor cGMP, ANP-stimulated luminescence; calls by dose curve; note: nearly all actives have a fitted effect of over 60% in size
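Compound pre-incubated 30 min at room temperature on GloSensor-loaded HEK293 cells stably carrying hNpr1 and the pGS-40F cGMP biosensor. Stimulation uses hNppA at 0.1 nM final; luminescence is taken at baseline and 20 min post-agonist.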
Luciferase inh: Photinus pyralis luciferase inhibition | purified P. pyralis luciferase, luminescence, biochemical | Potency, µM (doses to about 115 µM), most hits filed as inhibitors | 2.5% of 76,000 active; note: nearly all actives have a fitted effect of over 65% in size
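Luminescence read by CCD imager after adding enzyme (10nM final) to wells holding compound, titrated in qHTS. Substrates 10uM each D-luciferin and ATP; buffer 50mM Tris acetate pH 7.5, 10mM Mg acetate, Tween-20, BSA.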
HEK cytotox: kills HEK 293 cells; Potency, µM (highest dose often 115 µM), without a hit: at the top dose activity change, negative = cytotoxicity, actives largely listed as inhibitors; 6.6% of 94,000 active; HEK 293 viability, ATP luminescence (CellTiter-Glo), 48-72 h; note: nearly all actives have a fitted effect of over 60% in size
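qHTS cytotoxicity; HEK 293, 250 cells/well; compound pinned; 48 or 72 hr, 37 degree Celsius, 5% CO2, 95% humidity; CellTiter-Glo, 10 min RT; luminescence (ATP).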
* hit, by the source's call; i = inactive; ? = inconclusive; . = not tested or not shown; [ ] = another dose, or the depositor's remark. Hits are enriched below; roughly 10% of the tested compounds scored in any of these assays. Unless noted, calls come from the whole dose curve; as a rule, active = well fitted curve in the direction sought with a large enough effect; inconclusive = small, poorly fitted or top-dose-only effect, or another doubt; inactive = no such curve, though single readings can be large; an effect the other way counts as inactive or inconclusive. % is set by controls: 0 for no effect and ±100 for the full control effect; potency is the fitted concentration of half-maximal effect.

SMILES | 3T3 cytotox | GPT2 inh | NPR1 antag | Luciferase inh | HEK cytotox
COc1ccc(CNCc2ccc(C)s2)cc1OCC(O)CN1CCCCC1 (centres undefined) | ? | -19.4% | -3.8% | i | 79.4µM*
COc1cccc(-c2ccnc3nc(-c4cccs4)nn23)c1 | ? | -2.7% | -13.9% | 15.8µM* | ?
CC(C)C[C@@H]1N[C@H](C(=O)NCC2CC2)Cc2cn(Cc3nccn3C)c3cccc1c23 | 63.1µM* | -4.3%[88.5 µM] | -3.2%[70.6 µM] | i | 35.5µM*
COc1cccc(NC(=O)c2ccc3c(c2)NC(C)(COc2ccc4[nH]ccc4c2)CO3)c1 (centres undefined) | 12.6µM* | -6.8% | -22.1% | i | 25.1µM*
CC(C)(C)CN1CCOC[C@H]1c1ncc(-c2ccccc2)[nH]1 | ? | -7.5%[88.5 µM] | -12.2%[70.6 µM] | i | 79.4µM*
COC(=O)[C@@H]1Cc2c([nH]c3ccccc23)[C@H]2C[C@@H](NC(C)C)C[C@@H](c3ccccc3)N21 | 39.8µM* | -0.4%[88.5 µM] | -15.1%[70.6 µM] | ? | 35.5µM*
COc1ccccc1CCC(=O)NC1CCCN(c2cc(-c3ccc(F)cc3)[nH]n2)C1 (centres undefined) | ? | -5.9% | -10.4% | i | ?
Cn1cc(CN2CCNc3cc(Nc4ccccc4)ncc3C2)cn1 | ? | 2.8%[88.5 µM] | 1.0%[70.6 µM] | 28.2µM* | -60.3%[172 µM]
C=C(C)CN(C)C(=O)c1cc(CN2CCC(Cc3ccccc3)CC2)on1 | -28.5% | -12.3% | -3.8% | i | 89.1µM*
CCN(CC)C(=O)CCc1c(C)nn(-c2ccccc2C)c1Oc1cccc(F)c1 | ? | -1.5% | -15.5% | i | 39.8µM*
CCOc1ccc(C(=O)NC2CCN(c3cc(-c4ccccc4)[nH]n3)CC2)cc1OCC | -16.0% | i | -5.2% | i | ?
COc1ccccc1-c1cccc(CN2CCC(NC(=O)C3CCCC3)CC2)c1 | ? | 4.3% | . | . | ?
CN(C)C[C@@H]1CN(S(C)(=O)=O)C[C@H]1NC(=O)c1c(F)cccc1Cl | 1.0% | i | 0.8% | 39.8µM* | i
Cc1nn(-c2ccc(C(C)(C)C)cc2)c(C)c1[C@@H]1C=C[C@@H](NC(=O)c2cccs2)C1 | ? | 1.4%[88.5 µM] | -10.4%[70.6 µM] | 20µM* | 35.5µM*
Cc1cc(C)nc(CNC2CCN(c3nc(C)nc4sccc34)CC2)n1 | -13.1% | 2.2% | -8.0% | i | -29.7%
COc1cc(C)ccc1C(=O)N1C[C@@H](CN2CCOCC2)[C@@H](CO)C1 | -15.5% | i | -5.0% | i | -6.0%
OC1CC(c2cc(NCCOc3ccccc3)ncn2)C1 (centres undefined) | ? | -4.1% | ? | ? | ?
O=C(Cc1ccccc1)N1CCC2(CC1)CC(N(C(=O)c1ccccc1)C1CC1)CCO2 (centres undefined) | -17.1% | 2.7% | -14.0% | i | ?
O=C(O)[C@H]1C[C@@H](C(=O)NCc2ccncc2)CN(C(=O)CC2CCCC2)C1 | -1.8% | -3.7%[11.5 µM] | -1.9% | i | -5.0%
COc1ncc(-c2cccc(COc3ccc4c(cnn4CC[S+](C)(=O)[O-])c3)c2)cn1 | -15.4%[138 µM] | ? | ? | ? | 70.8µM*
CN(C)C[C@@H]1CN(Cc2ccccc2)C[C@H]1NC(=O)c1ccncn1 | 4.4% | 0.6% | -0.8% | i | 1.7%
O=C(CC1CCOCC1)Nc1ccc(N2CCOCC2)cc1 | -11.1% | i | 17.4% | i | 17.1%
O=C(c1ccco1)N1CCCCCC1CN1CCOCC1 (centres undefined) | -17.6% | i | -15.0% | i | -2.9%
Cc1cc(F)ccc1OC1CN(Cc2ccc(N(C)C)cc2)C1 | ? | i | -0.1%[70.6 µM] | i | 79.4µM*
COc1cccc(NC(=O)NC[C@@H]2C=C(C)[C@H](CC(=O)N3CCOCC3)C[C@H]2C(C)C)c1 | -29.3% | i | -2.2% | ? | -16.1%
CC1=C[C@@H](CNC(=O)c2ccccc2)[C@H](C(C)C)C[C@H]1Cc1nc2ccc(C)cc2[nH]1 | ? | -10.2%[88.5 µM] | -27.5%[70.6 µM] | i | 50.1µM*
Cn1ncc2c(C(=O)NCC3CCCCC3)cc(C(C)(C)C)nc21 | -22.8%[138 µM] | -2.7%[88.5 µM] | . | . | -17.5%[172 µM]
COc1ccc(C(=O)NC2CCN(c3ccc4nnc(-c5ccccc5)n4n3)CC2)cc1 | ? | . | . | . | 79.4µM*
